From PubChem
Most compounds without a hit are left out; they make up all but 3.5% or so of the library.
TRb-SRC2 inh = inhibitors of human thyroid hormone receptor beta-SRC2 interaction; P10828; TRbeta-SRC2 peptide binding, fluorescence polarization; receptor liganded with 1 µM T3; Potency, µM (top dose mostly 106 µM), inactives show top-dose activity change, negative = inhibition, most hits filed as inhibitors; 280,000 tested, 0.065% active; AID 1469;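 also: plate controls were bound peptide for no effect and peptide without receptor for full effect; nearly all actives have a fitted effect of over 50% in size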
Target sequence (P10828 whole entry, looked up): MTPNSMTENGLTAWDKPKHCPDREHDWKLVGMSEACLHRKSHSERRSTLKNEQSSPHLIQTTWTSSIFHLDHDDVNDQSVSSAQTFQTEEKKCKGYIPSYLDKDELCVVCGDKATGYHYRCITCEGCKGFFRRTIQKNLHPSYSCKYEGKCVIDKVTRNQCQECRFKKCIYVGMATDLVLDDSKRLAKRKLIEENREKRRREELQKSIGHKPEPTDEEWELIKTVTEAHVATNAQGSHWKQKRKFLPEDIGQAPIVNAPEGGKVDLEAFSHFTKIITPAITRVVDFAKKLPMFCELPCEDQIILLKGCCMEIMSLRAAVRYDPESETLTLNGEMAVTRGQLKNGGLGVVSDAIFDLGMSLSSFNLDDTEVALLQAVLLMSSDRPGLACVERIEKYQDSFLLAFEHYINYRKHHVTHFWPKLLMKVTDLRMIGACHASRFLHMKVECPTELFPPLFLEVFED
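Read-out is fluorescence polarization (555 nm excitation, 632 nm emission) of a Texas Red SRC2 coactivator peptide; loss of signal reflects blocked binding to human TRb ligand-binding domain in the presence of 1 uM T3.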
Tau ThT inhib = tau fibrillization inhibition (ThT binding). Potency, µM (highest dose often 57.4 µM), inactives show at the highest dose activity, negative = inhibition, hits mostly inhibitors. 270,000 tested, 2.1% active. recombinant tau K18 P301L, heparin-induced fibrillization, ThT fluorescence. AID 1460; also: nearly all actives have a fitted effect of over 55% in size
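Aggregation was driven by heparin (20 uM final) acting on recombinant tau […] bearing P301L in 100 mM sodium acetate pH 7; fibrils were detected with Thioflavin T.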
TexasRed fluor = Texas Red fluorescence interference in TRb-SRC2 counter-screen | Potency, µM (series often up to 106 µM), without a hit: at the top dose fluorescence change, negative = quenching | TRb/SRC2 Texas Red total fluorescence interference | 280,000 tested, 0.29% active; active = well fitted curve in either direction with a large enough effect; inconclusive = small, poorly fitted or top-dose-only effect
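Human TRβ ligand-binding domain (0.6 uM) and Texas Red SRC2 peptide (20 nM) in Tris buffer with 1 uM T3 and 5% DMSO were incubated with pinned compound for 5 hr at ambient temperature. Total fluorescence was computed as S + 2P (555/632 nm).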
Tau FP inhib = tau fibrillization inhibition (FP); 280,000 tested, 0.39% active; K18 P301L tau heparin fibrillization, Alexa594 FP, 6 h; P10636; Potency, µM (series often up to 57.7 µM), inactives show at the highest dose activity, negative = inhibition, usual class: inhibitors; AID 1468; also: nearly all actives have a fitted effect of over 55% in size
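Steps: dispense K18 P301L tau (15 uM plus 0.24 uM Alexa 594 tracer, final) in pH 7 sodium acetate; add compound; add heparin (20 uM final); incubate 6 hr, 37 C; add ThT (30 uM final); after 1 hr ambient, read FP.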
JMJD2E inh = blocks human JMJD2E demethylase activity. AID 2147. JMJD2E catalytic domain, FDH-coupled NADH fluorescence (FDH is formaldehyde dehydrogenase). Potency, µM (highest dose often 57.1 µM), for the others: at the highest dose activity change, negative = inhibition, most hits filed as inhibitors. 230,000 tested, 1.6% active; active = well fitted inhibition curve with a large enough effect, not every such curve was filed as active; inconclusive = small, poorly fitted or top-dose-only effect, or another doubt; inactive = no such curve, though single readings can be large or run the other way;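 also: 0% = wells with enzyme and -100% = buffer wells without enzyme; nearly all actives have a fitted effect of over 50% in size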
Target sequence (B2RXH2 1-337 limits assumed): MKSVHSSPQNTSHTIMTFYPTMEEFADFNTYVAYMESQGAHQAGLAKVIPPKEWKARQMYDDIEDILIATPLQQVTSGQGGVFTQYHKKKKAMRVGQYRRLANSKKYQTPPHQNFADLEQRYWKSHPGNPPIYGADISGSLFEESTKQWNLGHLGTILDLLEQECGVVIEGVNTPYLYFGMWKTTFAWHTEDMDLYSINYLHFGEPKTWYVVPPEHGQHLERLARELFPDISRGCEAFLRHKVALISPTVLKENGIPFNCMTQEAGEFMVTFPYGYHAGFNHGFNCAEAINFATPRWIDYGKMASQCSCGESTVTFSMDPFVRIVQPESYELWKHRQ
Tau fluor cs = counter-screen for tau fibril formation inhibitors | tau K18 P301L Alexa594 fluorescence, heparin fibrillization | Potency, µM (series often up to 57.7 µM), inactives show top-dose activity change, negative = decrease | 280,000 tested, 0.93% active; also: nearly all actives have a fitted effect of over 55% in size
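Human tau K18 P301L (15 uM unlabeled, 0.24 uM Alexa 594-labeled) in 100 mM sodium acetate pH 7 with 20 uM heparin, 6 hr at 37 C. ThT 30 uM added, 1 hr ambient; Alexa 594 FP and total fluorescence read at 555/632 nm.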
* = called active by the depositor; ? = inconclusive; . = not tested or not shown; [ ] = another dose, or the depositor's remark. Unless noted, calls follow the shape of the dose curve; as a rule, active = well fitted curve in the direction sought with a large enough effect; inconclusive = small, poorly fitted or top-dose-only effect, or another doubt; inactive = no such curve, though single readings can be large; an effect the other way counts as inactive or inconclusive. Unless noted, % is scaled to controls: 0 for no effect and ±100 for the full control effect; potency is read from the fitted curve at half-maximal effect.

SMILES	TRb-SRC2 inh	Tau ThT inhib	TexasRed fluor	Tau FP inhib	JMJD2E inh	Tau fluor cs
O=C(NNc1c(Cl)cccc1Cl)c1sccc1Cl	-8.0%	-16.2%	-0.3%	-11.8%	-6.8%	-20.0%
CN1CCN(/N=C/c2ccc(-c3ccc([N+](=O)[O-])cc3Cl)o2)CC1	-7.9%	11.2µM*	-2.4%	11.2%	-4.5%	?
CC=CC1=C(C(=O)O)N2C(=O)[C@H](NC(=O)[C@H](N)c3ccc(O)cc3)[C@@H]2SC1	-1.8%	22.4µM*	-2.8%	?	.	-22.9%
Cc1cc2c(C)nc(N/N=C/c3ccc([N+](=O)[O-])cc3)nc2o1	-1.5%	3.16µM*	-1.4%	4.4%	4.3%	-10.9%
O=C1c2c(O)cc(O)cc2O[C@H](c2ccc(O)c(O)c2)[C@H]1O	2.1%	?	0.1%	-10.3%	20µM*	-23.9%
Cc1ccc(NC2=C(N3CCCCC3)C(=O)c3ccccc3C2=O)cc1	5.6%	-14.6%	-3.3%	-5.2%	1.3%	-25.1%
O=[N+]([O-])c1ccc(N/N=C\c2cccn2-c2ccccc2)nc1	0.8%	7.08µM*	-2.2%	15.7%	-2.4%	15.8µM*[quencher]
Cc1cccc(NC(=O)c2sc3nc4c(cc3c2N)CN(C(C)C)CC4)c1	4.5%	12.6µM*	-5.3%	-13.2%	.	17.8µM*[quencher]
Clc1cccc(-c2nc3ccccn3c2Nc2ccc3c(c2)OCCO3)c1	8.9%	?	-2.8%	?	.	7.94µM*[quencher]
COc1ccc(CNC(=O)CCc2c(C)nn(-c3ccc(N4CCOCC4)nn3)c2C)cc1	-2.0%	-12.9%	-1.2%	4.9%	.	-3.2%
Cc1ccc(Cl)cc1NS(=O)(=O)c1c(C)[nH]c(=O)[nH]c1=O	2.0%	-9.3%	2.1%	-4.8%	-2.5%	-7.5%
O=C(Nc1ccc(Cl)c(Cl)c1)Nc1nccs1	2.7%	?	-7.1%	14.1µM*	-5.0%	?
CCCOc1ccc(/C=C/C(=O)Nc2sc(C)c(C)c2C(=O)OCC)cc1OC	-4.5%	28.2µM*	?	?	.	-19.9%
Cc1cc(/C=C2/C(=N)N3C(=NC2=O)SN=C3S(C)(=O)=O)c(C)n1-c1ccc(F)cc1	-4.8%	-22.0%	0.0%	9.8%	31.6µM*	-1.0%
COc1ccc2nc(-c3ccccc3)cc(OC)c2c1	4.8%	-7.6%	2.3%	-3.6%	?	-11.9%
O=[N+]([O-])c1ccc(N=NN(CCO)CCO)cc1	-5.3%	?	-2.4%	-4.4%	7.5%	-14.4%
COC(=O)c1sccc1NC(=O)CSc1ccccc1NS(=O)(=O)c1ccccc1Cl	-3.8%	-15.1%	-3.7%	-4.9%	-19.7%	?
Cc1ccc(OCC(=O)NCC2(N3CCOCC3)CCCCC2)cc1C	-10.9%	-11.9%	12.6µM*[quencher]	-3.8%	.	-15.8%
COc1ccc(/C=N/Nc2ccc(C(=O)O)cc2)cc1Br	3.9%	7.08µM*	-9.9%	6.6%	?	?
CC(=O)c1c(C)[nH]c(C(=O)OCC(=O)Nc2ccc([N+](=O)[O-])cc2Cl)c1C	-5.6%	3.6%	1.6%	5.4%	4.2%	3.9%
Cc1nc2ccccc2c2c(N)c3ccccc3n12	-6.6%	10µM*	2.6%	?	-1.5%	-22.5%
C=CCOC(=O)C1=C(C)N=c2s/c(=C3\C(=O)N(CC(=O)O)c4ccccc43)c(=O)n2C1c1ccc(OC)cc1 (stereo unspecified)	-0.4%	3.98µM*	-0.6%	?	-13.6%	-10.7%
Cc1cc2nc(-c3ccccc3)cc(=O)n2[nH]1	-2.1%	-5.8%	-2.8%	5.5%	?	-6.2%
COc1ccc(-c2cn[nH]c2C)cc1OC	-9.4%	-5.3%	-2.8%	6.0%	-1.3%	7.9%
NC(=O)SCC(=O)Nc1ccccc1C(=O)O	-0.6%	22.4µM*	0.6%	?	4.5%	-17.3%
SMILES	TRb-SRC2 inh	Tau ThT inhib	TexasRed fluor	Tau FP inhib	JMJD2E inh	Tau fluor cs
O=C(Nc1ccc(Br)cc1F)N1CC=C(c2c[nH]c3ccccc23)CC1	3.0%	8.91µM*	-0.2%	-15.3%	.	8.91µM*[quencher]
CCN(c1ccccc1)S(=O)(=O)c1ccc(NC(=O)c2nc(S(C)(=O)=O)ncc2Cl)cc1	-8.7%	?	1.78µM*[quencher]	?	.	-20.9%
CSc1ncc(Cl)c(C(=O)Nc2cc(C(F)(F)F)ccc2Cl)n1	3.1%	-4.0%	-15.5%	-13.3%	.	-15.9%
Cc1cc(C)nc(SCC(=O)N/N=C/c2cc(C)n(-c3ccccc3C)c2C)n1	5.6%	?	-2.7%	5.6%	2.1%	-20.6%
O=C(CNC(=O)c1cccc(Br)c1)N/N=C/c1cc(Br)cc(Br)c1O	-0.8%	?	-2.0%	0.0%	?	?
O=c1c2ccccc2nc(CSc2nnnn2-c2ccccc2)n1-c1ccccc1Cl	-11.3%	0.9%	3.8%	-11.7%	2.5%	0.7%
COc1cccc(-c2cc(=O)c3ccccc3o2)c1N	-3.8%	15.8µM*	-5.9%	0.5%	-0.5%	?
CC(C)CNC(=O)C(=O)NNC(=O)C1CCCCC1	4.2%	-8.7%	2.5%	1.0%	7.7%	-7.5%
COc1ccc(C2CC(=O)N(C)c3ccccc3S2)cc1OC (stereo unspecified)	3.5%	-4.3%	2.4%	-0.8%	-4.7%	0.8%
Cc1cccc(NC(=O)CN2C(=O)N/C(=C/c3cc(C)n(-c4cccnc4)c3C)C2=O)c1	-6.9%	-11.3%	-0.8%	7.5%	17.8µM*	-15.5%
COc1ccccc1NC(=O)NCc1ccccc1F	1.4%	-8.1%	0.6%	-2.4%	6.5%	-9.4%
O=C(N/N=C/c1cn(Cc2ccccc2)c2ccccc12)c1cccnc1	1.2%	?	-4.2%	13.6%	-18.2%	?
O=C(Nc1ccc(Cl)c(Cl)c1)Nc1nnc(CSc2ccccc2)s1	-6.0%	7.6%	-2.6%	3.55µM*	0.5%	-28.5%
CCN1/C(=C/c2ccc3cc(C)ccc3[n+]2CC)Sc2cc(C)c(C)cc21	-2.8%	7.08µM*	0.6%	?	?	?
CC(C)CC1NC(=O)C(CCCN)NC(=O)C(C(C)C)NC(=O)C2CCCN2C(=O)C(Cc2ccccc2)NC(=O)C(CC(C)C)NC(=O)C(CCCN)NC(=O)C(C(C)C)NC(=O)C2CCCN2C(=O)C(Cc2ccccc2)NC1=O (stereo unspecified)	2.7%	1.4%	-1.9%	10.0%	25.1µM*	-29.5%
O=C(c1cn[nH]c1)N1CCc2c([nH]c3ccccc23)C1c1c(F)cccc1Cl (stereo unspecified)	2.3%	?	-0.2%	-11.1%	-9.2%	-23.5%
COC(=O)C1=CN(C(C)C)C=C(C(=O)OC)C1c1cc(Br)c(OC)c(OC)c1	-3.1%	?	-4.1%	8.9%	-4.0%	-13.2%
CCOc1ccc(/C=N/NC(=O)c2cc(-c3ccco3)nc3ccccc23)cc1	2.9%	-16.6%	0.7%	10.0%	?	-21.4%
COC(=O)c1ccc2c(=O)n(CCCCCC(=O)NCc3ccccn3)c(=O)[nH]c2c1	2.6%	-15.0%	1.2%	-4.2%	?	-11.5%
CCC1CN(C(=O)N2CCC(C(=O)NCCc3ccccc3C)CC2)c2ccccc2O1 (stereo unspecified)	-9.7%	-15.2%	?	16.0%	.	-11.7%
CC1=Nc2nc(N3CCCCC3)c(C#N)c3c4c(nc(c23)N1)N(c1ccc(C(C)C)cc1)C(=O)C4	-6.8%[53 µM]	12.6µM*	-0.8%[53 µM]	?	?	-29.9%
